Test results published in PubChem BioAssay (NCI).
This is part of a sample that, as a whole, favours compounds with a hit. Of some 83,000 tested, about 20% had one in any assay.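 96-well plates, one dose, 48 hours. Percent growth reported; active if below 10.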 A number with no mark means an inactive call. Activity calls are given as the source filed them.

Key:
Test in all cases: NCI-60 one-dose screen, 48 h (100 = growth as untreated, 0 = no growth, -100 = all killed)
Settings in all cases: 10 µM unless noted
NCI-H23 lung = system: NCI-H23 lung
NCI-H226 lung = system: NCI-H226 lung
NCI-H322M lung = system: NCI-H322M lung
HOP-62 NSCLC = system: HOP-62 NSCLC
NCI-H460 lung = system: NCI-H460 lung
HOP-92 NSCLC = system: HOP-92 NSCLC
NCI-H522 lung = system: NCI-H522 lung
A549/ATCC NSCLC = system: A549/ATCC NSCLC
786-0 renal = system: 786-0 renal
COLO 205 colon = system: COLO 205 colon
DU-145 prostate = system: DU-145 prostate
K-562 leukemia = system: K-562 leukemia
MALME-3M melanoma = system: MALME-3M melanoma
MDA-MB-231 breast = system: MDA-MB-231 breast
SF-268 CNS = system: SF-268 CNS
SF-295 CNS = system: SF-295 CNS
SF-539 CNS = system: SF-539 CNS
M14 melanoma = system: M14 melanoma
RXF 393 renal = system: RXF 393 renal

SMILES	growth (NCI-H23 lung)	growth (NCI-H226 lung)	growth (NCI-H322M lung) [%]	growth (HOP-62 NSCLC)	growth (NCI-H460 lung)	growth (HOP-92 NSCLC)	growth (NCI-H522 lung)	growth (A549/ATCC NSCLC) [%]	growth (786-0 renal)	growth (COLO 205 colon)	growth (DU-145 prostate)	growth (K-562 leukemia)	growth (MALME-3M melanoma)	growth (MDA-MB-231 breast)	growth (SF-268 CNS)	growth (SF-295 CNS)	growth (SF-539 CNS)	growth (M14 melanoma)	growth (RXF 393 renal)
O=C1CC(c2ccc(Cl)cc2)c2ncn(-c3cccc(Cl)c3)c2N1 (centres undefined)	72%	71%	91.6	51.2%	34%	60.8%	27.6%	45.2	55%	97.7%	62.9%	23.8%	53.2%	48.3%	58.2%	47.6%	33%	21.6%	–
NS(=O)(=O)c1ccc(CCN2C(=O)/C(=C\c3ccc(Cl)cc3)C=C2c2ccc3ccccc3c2)cc1	95.4%	80.8%	92.4	72%	102%	94%	60.9%	62	93.4%	100%	108%	96.4%	98.8%	90.5%	103%	99.1%	101%	95%	–
COc1ccc(-c2nocc2-c2cc(OC)c(OC)c(OC)c2)cc1	19.2%	58.8%	44.6	29.6%	8.8% (active)	76%	-5.37% (active)	25.4	43.9%	-12.4% (active)	15.2%	12.8%	60.3%	25.8%	39%	-4.64% (active)	2.52% (active)	3.03% (active)	–
COc1ccc(-c2nc(N)ncc2Oc2ccccc2OC)c(O)c1	38.8%	73.5%	50.5	27.9%	16.4%	49.2%	28.7%	35.7	37%	2.73% (active)	34.9%	12.2%	48%	51.9%	46.3%	-0.599% (active)	8.99% (active)	12.5%	–
N#Cc1c(NC(=O)c2ccco2)[n+]([O-])c2cc(F)c(F)cc2[n+]1[O-]	82.7%	103%	103	120%	106%	-4.85% (active)	59.2%	97.1	98.5%	98.3%	76.1%	56.6%	116%	96.7%	89.7%	106%	74.8%	112%	–
CC(C)n1c(NCCc2ccc(O)c(O)c2)nc2c1c(=O)n(C)c(=O)n2C	87.2%	90.1%	95.1	103%	100%	83.7%	85.2%	92.8	90.4%	103%	102%	97.1%	97.9%	92.2%	94.2%	106%	104%	98.8%	–
CCN1CCN(c2nc(C)cc(N(CCNc3ccnc4cc(Cl)ccc34)Cc3ccc4c(c3)OCO4)n2)CC1	67.5%	75.3%	36.3	-19.8% (active)	18.1%	-4.69% (active)	-0.151% (active)	20.4	-24.5% (active)	-75.8% (active)	40.2%	-54.9% (active)	-82.2% (active)	-0.846% (active)	30.7%	-62.9% (active)	-90.7% (active)	-80.2% (active)	-54.6% (active)
CC(C)C1CCC(C)C(C2(C#N)C(N)=NC(N)=C2C#N)C1=O (centres undefined)	92.3%	100%	98.8	104%	105%	88.9%	89.4%	105	106%	100%	102%	98.7%	92.3%	95.8%	97.3%	103%	97.7%	96.1%	–
CC[n+]1c(/C=C/C=C2\N(C)c3ccccc3C2(C)C)sc2ccccc21	20%	20%	25.6	11.7%	7.56% (active)	-3.67% (active)	9.12% (active)	11.9	14.8%	-59.2% (active)	20.3%	2.44% (active)	13.6%	8.67% (active)	25.6%	-6.72% (active)	19.9%	12.6%	–
CCN(CCN(C)C)C(=O)CNCc1cc(C(N)=O)ccn1	101%	89.1%	106	87%	108%	87.2%	78.1%	72.4	103%	108%	112%	95.2%	114%	97.6%	108%	104%	105%	103%	–
NC1=Nc2ccccc2N(O)N1	102%	98.2%	96.8	80.9%	110%	107%	71.7%	74.3	101%	105%	113%	96.7%	97%	102%	98.1%	102%	96.3%	103%	–
COC(=O)[C@]12CC[C@@H](C)[C@H](C)[C@@H]1C1=CC[C@@H]3[C@@]4(C)C(C#N)=CC(C)=C4CC[C@@]3(C)[C@]1(C)CC2	78.2%	82.7%	108	113%	89.3%	91.7%	78.1%	92.2	93%	86.1%	99.3%	84.5%	87.5%	85.4%	85.3%	85.4%	91.8%	77.2%	–
COc1ccc(C2CC(=O)c3c(O)c(OC)c(OC)c(OC)c3O2)cc1O (centres undefined)	33.8%	89.2%	44.3	61.9%	3.01% (active)	79.5%	13.1%	28.7	49%	67.3%	18.2%	11.6%	57.5%	17.1%	44.6%	6.54% (active)	-13% (active)	7.68% (active)	–
COc1ccc(-c2cc3c(oc2=O)-c2ccccc2OC3OC(C)=O)cc1 (centres undefined)	93.4%	94.3%	100	98.8%	104%	83.5%	88%	93.3	91.3%	97.4%	107%	62.5%	107%	85.7%	108%	97.9%	101%	101%	–
COc1ccc2c(CCCC(c3ccccc3)c3ccccc3)c3[n+](cc2c1OC)CCc1cc2c(cc1-3)OCO2	-30.1% (active)	2.75% (active)	16.2	-9.19% (active)	-53% (active)	-40.6% (active)	-21% (active)	10.2	-18.7% (active)	-67.8% (active)	-13.4% (active)	-15.4% (active)	-66.7% (active)	-63.4% (active)	-58% (active)	-32.2% (active)	-38.1% (active)	-67.5% (active)	–
O=C(NO)c1ccc(Cn2c(=O)n(CCc3ccccc3)c(=O)c3ccccc32)cc1	8.96% (active)	48.1%	43.7	31.1%	25.2%	66.8%	29.9%	33.6	45%	4.15% (active)	30.5%	35.4%	–	39%	46.4%	22.1%	12.1%	22.2%	15.8%
